# Compound activity: PubChem, several laboratories
# Shown are actives, neighbours in structure and some others; about 2.1% of the full set was active somewhere.
# Rin1-Abl PPI inh: human Rin1-Abl interaction inhibition; P00519+Q13671; TR-FRET Rin1/Abl binding, biochemical; inhibition, % at 7.35 µM; actives 0.4% (n = 360,000); AID 588664; in the data active = inhibition above about 5%, passing the limit was not always enough
# M18AAP inhibitor: blocks P. falciparum M18 aspartyl aminopeptidase; recombinant PfM18AAP, H-Glu-NHMec fluorogenic cleavage; inhibition, % at 7.35 µM; actives 1.2% (n = 290,000); AID 1822;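 active = inhibition above the campaign mean inhibition over all tested compounds plus 3 SD, cut at about 28% in these data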;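 also: 0% = plate median of test compound wells and 100% = 2 mM ZnCl2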
# Fh CTSL1 inh: blocks F. hepatica cathepsin L1 in PFM18AAP counter-screen | inhibition, % at 5.96 µM | actives 0.49% (n = 300,000) | recombinant F. hepatica cathepsin L1, Z-Leu-Arg-MCA fluorescence;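 active = inhibition above the mean of all tested compounds plus 3 SD, set per screening campaign, cut at about 17% in these data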;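 also: 0% = plate median of test compound wells and 100% = 1 µM Z-Phe-Ala-diazomethylketone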
# Calb FLC: C. albicans growth modulation with fluconazole | actives 0.57% (n = 300,000) | growth inhibition, % (test concentration not listed) | AID 1979 | C. albicans CaCi-2 (fluconazole-resistant clinical isolate) + fluconazole, Alamar Blue growth, 48 h;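 active = growth inhibition above about 58% in most replicates, limit read from the data, passing the limit was not always enough; inconclusive = exactly half the replicates above a set limit; inactive = most replicates below a set limit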;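 also: all wells also contain fluconazole at 8 µg/ml as a sub-toxic cotreatment; 0% = median of DMSO wells and 100% = median of geldanamycin control wells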
# Starred values were filed as active, the others as inactive; ? = inconclusive; · = not tested or not shown.
SMILES,Rin1-Abl PPI inh,M18AAP inhibitor,Fh CTSL1 inh,Calb FLC
COc1c2c(c(C)c3c1C(=O)OC3)O[C@@]1(C)CC[C@@]3(O)C(C)(C)OC(=O)CC[C@]3(C)[C@H]1C2,3,·,25*,8
S=C(NCc1ccccc1)Nc1cccc(Cl)c1,1,-3,-3,-2
Cc1cccn2c(=O)c3cc(C(=O)NCc4ccco4)c(=N)n(C4CCCCC4)c3nc12,-7,18,2,-19
CCCCC(=O)NC(c1ccccc1OC)c1ccc2cccnc2c1O (centres undefined),2,2,3,96*
COc1ccccc1C(=O)NNC(=S)NC(=O)c1cc(OC)c(OC)c(OC)c1,-1,6,1,105*
Cc1ccc(C)c(/C=N/n2cc(-c3ccccc3)[nH]c2=S)c1,-4,29*,0,-4
C[C@H](NC(=O)Nc1cccc(Br)c1)C(=O)O,-3,1,-4,-3
Cc1cc(C(=O)Nc2ncn(Cc3ccc(F)cc3)n2)ccc1[N+](=O)[O-],0,31*,-2,-1
CC(=O)Oc1oc(-c2ccccc2)nc1C=Nc1ccc(N(C)C)cc1,2,2,18*,1
CCN(CC(=O)NC1CCS(=O)(=O)C1)c1ccc(S(=O)(=O)N(CC)CC)cc1[N+](=O)[O-] (centres undefined),2,·,·,·
O=C(NNC(=O)C12CC3CC(CC(C3)C1)C2)c1cnccn1,0,4,-8,104*
S=c1[nH]nc(C2CCCCC2)n1/N=C/c1ccc(Br)s1,-3,10,-2,90*
CN(C)C(CNC(=O)c1cc(Br)ccc1Cl)c1ccco1 (centres undefined),-1,6,22*,4
COc1ccc(C)cc1NCc1cc(=O)oc2cc(-c3ccccc3)c(O)cc12,0,8,-3,-2
Nc1nonc1-n1nnc(C(=O)N/N=C/c2ccccn2)c1CNc1ccccc1,-3,11,6,9
COc1ccc(C(=O)NC(=S)NNC(=O)c2ccco2)cc1,-2,-4,3,1
Cc1ccccc1C(=O)NNC(=S)NC(=O)c1ccc(Cl)cc1Cl,-3,-5,0,91*
CNC1=C(N(C(C)=O)c2ccc(Br)cc2)C(=O)c2ccccc2C1=O,-8,-8,33*,103*
OC(COCC(F)(F)C(F)(F)C(F)(F)C(F)F)Cn1c2ccc(Cl)cc2c2cc(Cl)ccc21 (centres undefined),0,-2,1,-1
Cc1ccsc1C1C(C#N)=C(N)Oc2n[nH]c(C)c21 (centres undefined),0,7,-1,16
O=c1c2ccccc2nc(-c2cccc(Cl)c2)n1O,2,5,0,?
O=C(Nc1ncn[nH]1)c1cc([N+](=O)[O-])ccc1Cl,0,30*,2,4
COC(=O)CSc1nnc2n(-c3ccc(OC)cc3)c(=O)c3c4c(sc3n12)CCCCC4,0,-2,3,11
CSc1nc(Cl)c(C#N)c(-c2ccc(C)cc2)n1,-2,3,1,81*
Nc1nnnn1/N=C\c1ccc(Cl)c([N+](=O)[O-])c1,3,-6,2,5
SMILES,Rin1-Abl PPI inh,M18AAP inhibitor,Fh CTSL1 inh,Calb FLC
O=C(OCCCc1cc2ccccc2c(=O)o1)N1CCOCC1,2,·,·,·
Cc1ccc(C(O)c2ncc(-c3ccccc3C(F)(F)F)[nH]2)cc1F (centres undefined),-2,·,·,·
COc1ccc(-n2cccc2/C=C2\C(=N)N3N=C(C(C)C)SC3=NC2=O)cc1,-1,-3,1,98*
Cc1ccc(NC(=S)NNC(=O)Nc2ccccc2)cc1,5,42*,-1,-15
COc1ccc(C(=O)N/C(=C\c2ccccc2)C(=O)Nc2ccc(C(=O)NCC(=O)O)cc2)cc1,0,-9,4,4
NS(=O)(=O)c1ccc(CCNC(=O)C2COc3ccccc3O2)cc1 (centres undefined),-1,-3,·,-5
COc1ccccc1N1CCN(C(=O)c2cc3cc(F)ccc3[nH]2)CC1,1,-1,-4,18
C#CCOCCOCCOCCNc1nc(N2CCN(C(=O)CCCCCCCCCCNC(=O)[C@H](CCCCN)n3cc(CCO)nn3)CC2)nc(N2CCN(C(=O)CCCCCCCCCCNC(=O)[C@@H]([C@H](C)O)n3cc(C)nn3)CC2)n1,9.6*,·,2,·
C=CCn1c(Cc2c[nH]c3ccccc23)n[nH]c1=S,2,-2,1,11
Cn1c(SCC(=O)N2CCc3ccccc3C2)nnc1-c1cccs1,-3,-12,-3,0
O=C(CCl)Nc1c2c(nn1-c1ccccc1)CSC2,-1,12,80*,0
COc1ccc(-n2nc(C(=O)NCC(=O)N3CCN(c4ccc(F)cc4)CC3)c3ccccc3c2=O)c(OC)c1,-1,-3,1,99*
CCC(C(=O)OCC(=O)N1C(C)CCCC1C)c1ccccc1 (centres undefined),2,0,0,-15
CCOC(=O)c1c(C)nc(C)c2c(=O)oc3ccccc3c12,-1,-1,-4,45
CCOC(=O)c1c(C)[nH]c(C)c1C(=O)COC(=O)CNC(=O)C1CCCCC1,1,-1,54*,-7
O=C(NCCO)/C(=C\c1ccco1)NC(=O)c1ccco1,-3,9,·,1
O=C(Nc1cc(Sc2ccccn2)cc([N+](=O)[O-])c1)c1ccc(Cl)cc1,0,-4,0,0
CCc1ccccc1NC(=S)N1CCCCCC1,3,-2,·,117*
O=C(NOC(=O)c1c(F)cccc1Cl)c1ccc(Cl)c(Cl)c1,-1,-3,-1,-9
O=C1NC(=O)/C(=C/c2cccc3ccccc23)S1,-1,-1,4,107*
CCCc1cc(=O)[nH]c(SCC(=O)Nc2ccc(Br)cc2Br)n1,-1,0,-4,60*
COC(=O)N/N=C/c1cc(Br)ccc1O,-3,3,-1,-5
O=C(O)c1nc(N2CCCC2)ncc1Cl,-3,-5,2,37
CCN(CCNC(=O)C1CCN(S(C)(=O)=O)CC1)c1ccccc1,1,3,-1,-6
Nc1c(/C=C2/C=CC(=O)C(O)=C2)c(=O)nc2sc(CC(=O)N3CCOCC3)nn12,6,·,·,·
SMILES,Rin1-Abl PPI inh,M18AAP inhibitor,Fh CTSL1 inh,Calb FLC
Oc1ccccc1/C=N/Nc1nccnc1Cl,-5,23,3,97*
COC(=O)C1CCN(C(=O)CN(C)Cc2ccc(C(C)(C)C)cc2)CC1,2,0,-3,80*
Cn1ccnc1SCC(=O)NCC(=O)Nc1ccc(F)c(F)c1F,-2,·,·,·
Cc1c(NP(=O)(c2ccc(Br)cc2)c2ccc(Br)cc2)c(=O)n(-c2ccccc2)n1C,0,-3,2,-11
O=C1NC2(NN1c1ccccc1)C1CC3CC(C1)CC2C3 (centres undefined),-2,23,-2,-9
COc1ccc(OC)c(N/C(C)=C/C(=O)c2ccccc2)c1,-2,3,3,-9
O=C(Nc1ccccc1N1CCOCC1)c1ccc(S(=O)(=O)NCc2ccco2)cc1,-3,-5,0,108*
CC(C)(C)c1ccc(C(=O)c2c[nH]c(C(=O)NCCc3ccccn3)c2)cc1,2,-12,0,15
